Measurements from PubChem BioAssay AID1159580 (chemical genetic matrix, 2015).
In all, about 5,500 compounds went through this assay and about 2,000 (36%) were called active. About 18% were inconclusive and are not listed. Rule as the data show it: active = normalized growth mostly below about 0.91 (no sharp cut-off); inconclusive = no clear call, values can overlap the other calls; inactive = mostly above about 0.92. Some of the results follow.

Assay: chemical genetic growth profiling, strain panel (AID 1159580);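 also: tested at 20 µM; growth read once vehicle control cultures reached saturation at 30 °C; 1 = growth at the plate median or of vehicle wells; lower values mean less growth of the strain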
Conditions: S. cerevisiae deletion strains, growth OD
[1] = locus YAL040C, strain CLN3, hits give low values
[2] = locus YCL061C, strain MRC1 (second series), hits give low values
[3] = locus YDR363W, strain ESC2, hits give low values
[4] = locus YER002W, strain NOP16, hits give low values
[5] = locus YMR263W, strain SAP30, hits give low values
[6] = locus YNL175C, strain NOP13, hits give low values
[7] = locus YNL197C, strain WHI3, hits give low values
[8] = locus YNL224C, strain SQS1, hits give low values
[9] = locus YOR083W, strain WHI5 (second series), hits give low values
[10] = locus YPL055C, strain LGE1, hits give low values
[11] = locus YPL241C, strain CIN2, hits give low values

Measured: normalized growth

S=C=Nc1cccc(C2(N3CCCCC3)CCCCC2)c1
inactive: locus YAL013W, strain DEP1, hits give low values 0.993 | [1] 0.998 | [2] 0.998 | [3] 0.993 | [4] 1.01 | locus YJR075W, strain HOC1, hits give low values 0.984 | [5] 1 | locus YMR307W, strain GAS1, hits give low values 1 | locus YNL153C, strain GIM3, hits give low values 0.968 | [6] 0.994 | [7] 1.08 | [8] 1.04 | [9] 1 | [10] 0.939 | [11] 1

CC1(C)CCC(NC(=O)[C@@H](N)CCC(=O)O)CC1
inactive: [1] 1.02 | [2] 0.999 | [3] 1.02 | [4] 0.995 | locus YGR078C, strain PAC10, hits give low values 1.02 | [5] 0.999 | [6] 1.01 | [7] 0.998 | [8] 0.999 | locus YNL322C, strain KRE1, hits give low values 1.01 | [9] 1 | [10] 1.02 | [11] 0.996
